Measured values as given in PubChem BioAssay.
Calls of active or inactive are those of the source.

Assays:
[1] = system: Human papillomavirus type 1a protein E7 (residues 44-93); test: small molecules binding HPV E7 44-93 – biochemical, small-molecule microarray, residues 44-93, 635 nm fluorescence, primary screen (AID 1108); conditions: fluorescence 635 nm, higher = more signal;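 also: E7 fragment applied at 1 µg/mL in TBST for 1 h at 4 C; score combines spot fluorescence with its signal to noise ratio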
[2] = hepatitis C replication reporter changes, two-sided – Huh7 cells, luciferase reporter, HCV replication inhibitor project, primary screen (AID 1109); conditions: Huh7 HCV replicon luciferase reporter, 48 h; higher = more signal;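 also: huh7 hepatoma cells harbouring a luciferase neomycin HCV replicon reporter; luciferase luminescence as measure of HCV replicon replication; test concentration not given here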
[3] = molecular target: Left-right determination factor 2 (Homo sapiens) (UniProt O00292); test: small molecules binding LEFTY2 protein – biochemical, small-molecule microarray, 635 nm fluorescence scan, primary screen (AID 1110); conditions: higher = more signal
[4] = molecular target: Calmodulin-1 (Homo sapiens) (UniProt P0DP23); test: small molecules binding calmodulin-1 with EGTA – biochemical, small-molecule microarray, Cy5-labelled CALM1, profiling panel (AID 1111); conditions: Cy5-CALM1 binding fluorescence, higher = more signal;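 also: labelled calmodulin applied in Tris saline Tween buffer holding calcium plus EGTA and DTT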
[5] = molecular target: Calmodulin-1 (Homo sapiens) (UniProt P0DP23); test: small molecules binding Ca-loaded calmodulin-1 – biochemical, small-molecule microarray, Cy5-labelled CALM1, plus calcium, artefact control for SMM control-protein annotation, profiling panel (AID 1112); conditions: Cy5-CALM1 binding fluorescence, higher = more signal;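 also: score merges spot fluorescence with signal to noise from triplicate slides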
[6] = probe aWnt5a binding to arrayed compounds – biochemical, biotinylated probe, 635/667 nm fluorescence, primary screen (AID 1113); conditions: small-molecule microarray, higher = more signal;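 also: score merges 667 nm fluorescence intensity with signal-to-noise per printed feature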
[7] = probe aShh binding to arrayed compounds – biochemical, biotinylated probe, 635/667 nm fluorescence, primary screen (AID 1114); conditions: small-molecule microarray, higher = more signal;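 also: probe is biotin-labelled aShh protein from a stem cell growth factor screen; measures binding of labelled protein to compounds printed on the slide; score merges feature fluorescence at 667 nm with signal-to-noise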
[8] = probe aNog binding to arrayed compounds – biochemical, biotinylated probe, 635/667 nm fluorescence, primary screen (AID 1115); conditions: small-molecule microarray, higher = more signal;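 also: probe is biotinylated aNog protein used at 0.15 µg/mL for 1 h at 4 C; z-score combines 667 nm fluorescence of each spot with its signal to noise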
[9] = molecular target: Torsin-1A-interacting protein 1 (Homo sapiens) (UniProt Q5JTV8); test: compound microarray binding of lysate hLAP1 – cell lysate, small-molecule microarray, COS7 lysate, 635/667 nm fluorescence, primary screen (AID 1116); conditions: 635 nm fluorescence, higher = more signal
[10] = molecular target: Alpha-bungarotoxin (Bungarus multicinctus) (UniProt P60615); test: compounds binding labelled alpha-BTX control protein – biochemical, small-molecule microarray, Alexa647 label, 635/667 nm fluorescence, artefact control for SMM control protein annotation, profiling panel (AID 1117); conditions: alpha-BTX-A647 binding fluorescence, higher = more signal
Albumin (Bos taurus) = Albumin (Bos taurus) (UniProt P02769); test: compounds binding labelled BSA control protein – biochemical, small-molecule microarray, Alexa647 label, 635/667 nm fluorescence, artefact control for SMM control protein annotation, profiling panel (AID 1118); conditions: BSA-A647 binding, fluorescence 635 nm, higher = more signal;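 also: score merges 667 nm emission intensity and signal-to-noise per printed compound spot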
[11] = probe aXIP binding to arrayed compounds – biochemical, NeuroSMM set, 635/667 nm fluorescence, primary screen (AID 1119); conditions: small-molecule microarray, higher = more signal, called active from +8 up or from −8 down;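 also: probe is the protein aXip251-270 applied at 1 µg/mL to compound-printed slides; binding of probe to printed compounds measured as 667 nm fluorescence plus signal to noise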
[12] = probe aNOTCH3 binding on compound microarray – biochemical, small-molecule microarray, 635/667 nm fluorescence, primary screen (AID 1120); conditions: higher = more signal;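 also: probe is a biotin-tagged antibody raised against NOTCH3 rather than NOTCH3 protein; score merges spot fluorescence near 667 nm with spot signal to noise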
[13] = probe aNOTCH2 binding on compound microarray – biochemical, small-molecule microarray, 635/667 nm fluorescence, primary screen (AID 1121); conditions: higher = more signal;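 also: score merges feature fluorescence read at 667 nm with its signal to noise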
[14] = molecular target: Carbonic anhydrase 2 (Homo sapiens) (UniProt P00918); test: compounds binding carbonic anhydrase 2 – biochemical, small-molecule microarray, Alexa647-labelled CAII, profiling panel (AID 1122); conditions: CAII-A647 binding fluorescence, higher = more signal
[15] = COS7 lysate on small-molecule microarray, probe aHis, 635 nm (AID 1123); conditions: COS7 cell lysate, fluorescence, higher = more signal;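 also: z-score combines 667nm fluorescence intensity with signal-to-noise per printed compound spot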
[16] = probe aLAP1 signal on lysate-treated microarray – cell lysate, small-molecule microarray, COS7 lysate, primary screen (AID 1124); conditions: probe aLAP1, fluorescence, higher = more signal;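 also: lysate comes from COS7 cells expressing LAP1 and is applied at 0.3 µg/mL; score merges spot fluorescence near 667 nm with signal-to-noise over triplicate slides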
Sam68 (KHDRBS1) = test: compounds binding KHDRBS1 protein – biochemical, small-molecule microarray, 635 nm fluorescence, primary screen (AID 1125); conditions: higher = more signal;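 also: score merges 667 nm channel intensity with signal to noise over triplicate slides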
[17] = system: Chordin-like protein 2 (CHRDL2); test: compounds binding chordin-like 2 – biochemical, small-molecule microarray, 635 nm fluorescence, primary screen (AID 1126); conditions: fluorescence 635 nm, higher = more signal;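 also: printed compound slides probed with Chrdl2 protein at 4 µg/mL for 1 h at 4 C; score merges 667 nm emission intensity with signal to noise over three replicate slides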
[18] = molecular target: Concanavalin-A (Canavalia ensiformis) (UniProt P02866); test: compounds binding concanavalin A lectin – biochemical, small-molecule microarray, Alexa647 label, 635 nm, artefact control for SMM control protein annotation, primary screen (AID 1127); conditions: ConA-A647 binding fluorescence, higher = more signal;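 also: z combines 667 nm emission intensity with signal-to-noise across three replicate slides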
Sequence of Concanavalin-A (Canavalia ensiformis) (P02866 whole entry, looked up): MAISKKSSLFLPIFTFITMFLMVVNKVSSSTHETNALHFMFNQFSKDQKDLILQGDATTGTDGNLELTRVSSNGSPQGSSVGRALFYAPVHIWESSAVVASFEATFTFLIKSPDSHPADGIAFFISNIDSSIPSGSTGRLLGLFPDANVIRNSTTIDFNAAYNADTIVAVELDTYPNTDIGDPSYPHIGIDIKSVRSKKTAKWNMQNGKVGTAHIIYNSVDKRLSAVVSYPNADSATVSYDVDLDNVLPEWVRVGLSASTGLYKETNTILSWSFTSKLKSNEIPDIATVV

Sequence of Torsin-1A-interacting protein 1 (Homo sapiens) (Q5JTV8 whole entry, looked up): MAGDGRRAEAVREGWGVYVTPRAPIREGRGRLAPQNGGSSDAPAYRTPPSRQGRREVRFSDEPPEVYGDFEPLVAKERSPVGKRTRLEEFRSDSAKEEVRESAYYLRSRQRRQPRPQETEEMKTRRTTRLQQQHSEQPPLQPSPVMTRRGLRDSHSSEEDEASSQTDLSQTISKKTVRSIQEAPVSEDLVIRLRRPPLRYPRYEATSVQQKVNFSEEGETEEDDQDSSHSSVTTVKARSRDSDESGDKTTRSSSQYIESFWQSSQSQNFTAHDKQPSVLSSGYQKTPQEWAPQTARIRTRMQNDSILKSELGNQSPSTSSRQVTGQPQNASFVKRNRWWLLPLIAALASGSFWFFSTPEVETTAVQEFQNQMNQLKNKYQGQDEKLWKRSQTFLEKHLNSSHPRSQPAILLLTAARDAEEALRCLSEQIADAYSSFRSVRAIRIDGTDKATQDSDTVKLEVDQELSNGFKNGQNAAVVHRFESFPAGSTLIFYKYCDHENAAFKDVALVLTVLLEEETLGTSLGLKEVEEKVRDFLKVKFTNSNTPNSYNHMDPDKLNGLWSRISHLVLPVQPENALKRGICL
Sequence of Alpha-bungarotoxin (Bungarus multicinctus) (P60615 whole entry, looked up): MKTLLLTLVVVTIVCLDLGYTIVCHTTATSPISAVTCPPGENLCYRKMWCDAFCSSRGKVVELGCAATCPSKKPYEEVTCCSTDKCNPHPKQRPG
Sequence of Albumin (Bos taurus) (P02769 whole entry, looked up): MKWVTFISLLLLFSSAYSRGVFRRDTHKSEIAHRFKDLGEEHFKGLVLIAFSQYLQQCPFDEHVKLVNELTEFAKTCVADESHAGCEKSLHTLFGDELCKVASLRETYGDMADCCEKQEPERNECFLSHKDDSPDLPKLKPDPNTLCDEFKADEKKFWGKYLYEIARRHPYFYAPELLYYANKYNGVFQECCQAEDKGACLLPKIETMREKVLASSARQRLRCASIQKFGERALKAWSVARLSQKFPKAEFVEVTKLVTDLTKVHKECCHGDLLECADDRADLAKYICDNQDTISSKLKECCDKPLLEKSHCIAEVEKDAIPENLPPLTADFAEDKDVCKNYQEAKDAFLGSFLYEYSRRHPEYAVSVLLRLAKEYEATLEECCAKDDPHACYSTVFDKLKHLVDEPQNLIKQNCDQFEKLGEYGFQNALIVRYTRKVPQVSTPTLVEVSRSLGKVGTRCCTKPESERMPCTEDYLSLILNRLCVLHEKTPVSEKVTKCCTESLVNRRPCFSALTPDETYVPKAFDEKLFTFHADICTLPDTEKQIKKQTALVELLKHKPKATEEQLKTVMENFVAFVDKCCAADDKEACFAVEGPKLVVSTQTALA
Sequence of Left-right determination factor 2 (Homo sapiens) (O00292 whole entry, looked up): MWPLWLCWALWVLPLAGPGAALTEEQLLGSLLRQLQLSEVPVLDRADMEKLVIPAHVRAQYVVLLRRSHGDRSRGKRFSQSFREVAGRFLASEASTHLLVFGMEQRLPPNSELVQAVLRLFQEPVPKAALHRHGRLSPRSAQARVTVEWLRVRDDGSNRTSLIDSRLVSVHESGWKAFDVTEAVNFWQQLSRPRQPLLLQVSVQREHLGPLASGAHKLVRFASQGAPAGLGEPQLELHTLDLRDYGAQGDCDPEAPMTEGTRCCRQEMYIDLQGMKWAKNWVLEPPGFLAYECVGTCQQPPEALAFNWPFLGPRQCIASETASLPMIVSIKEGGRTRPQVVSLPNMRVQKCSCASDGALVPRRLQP

SMILES | composite z-score [1] | z-score [2] | composite z-score [3] | composite z-score [4] | composite z-score [5] | composite z-score [6] | composite z-score [7] | composite z-score [8] | composite z-score [9] | composite z-score [10] | composite z-score (Albumin (Bos taurus)) | composite Z-score [11] | composite z-score [12] | composite z-score [13] | composite z-score [14] | composite z-score [15] | composite z-score [16] | composite z-score (Sam68 (KHDRBS1)) | composite z-score [17] | composite z-score [18]
C[N+](C)(C)CCCCCCNC(=O)[C@H]1C[C@H]2C(=O)N[C@@H](Cc3ccccc3)C(=O)N2[C@H]1c1ccc(O)cc1 | -0.306 | 0.975 | 1.09 | -0.667 | -0.973 | 0.0873 | -0.0146 | -0.175 | 0.302 | 0.966 | -0.459 | -0.505 (inactive) | -0.0471 | -0.137 | 0.4 | 1.05 | 0.0686 | 0.479 | 1.37 | 0.547
C=C(C)C1CCC(C(O)C2C=CC3C(=O)N(C)C(=O)C3N2N2CCCCC2)CC1 (stereo not given) | 1.44 | -0.385 | 0.67 | 0.949 | 0.763 | 0.048 | 0.413 | 0.751 | 0.555 | 1.89 | 0.735 | 0.172 (inactive) | 0.223 | 0.0598 | 0.514 | 2.03 | 0.386 | 1.29 | 1.24 | 1.12
CN1C(=O)C2C=CC(C(O)COCc3ccccc3)N(N(c3ccccc3)c3ccccc3)C2C1=O (stereo not given) | 1.31 | -1.4 | -0.142 | 1.41 | 0.667 | 0.0915 | 0.204 | 0.773 | 0.454 | 0.458 | 0.319 | 0.453 (inactive) | 0.227 | -0.0173 | 0.412 | 1.62 | 0.0687 | 1.05 | -0.571 | 0.671
CC(C)N1C(=O)c2ccccc2[C@@H](C(=O)NC2CC2)[C@@H]1c1ccc(CO)cc1 | -0.142 | 0.0045 | 0.415 | 1.01 | 0.343 | -0.0236 | -0.282 | -0.288 | 0.997 | 0.654 | 0.368 | 0.131 (inactive) | 0.0246 | -0.161 | 0.742 | 0.467 | 0.37 | 0.343 | 0.593 | 0.697
CC=CC(O)C1C=CC2C(=O)N(c3ccccc3)C(=O)C2N1Nc1ccccc1F (stereo not given) | 0.286 | -0.536 | -0.0207 | 0.416 | 0.213 | 0.339 | 0.429 | 1.07 | 0.0757 | 0.437 | 0.245 | 1.48 (inactive) | 0.541 | 0.468 | 0.74 | 2.08 | 0.412 | 0.338 | 0.295 | 0.0905
